About 410 targets per protein were measured; listed, in parts, are those with the strongest signals and a random draw of the rest.
What was measured:
Experiment in all cases: glycan array binding signal (z-score within array); higher = stronger binding
Details in all cases: glycan notation: IUPAC condensed, linker removed
[1] = molecular target: Kdn(a2-3)Gal(b1-3)GalNAc
How it was run: (§1)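 Columns mapping to the same glycan were averaged after glycan names were converted to IUPAC-condensed notation. The data come from 3228 arrays in the Consortium for Functional Glycomics database, limited to those with an available protein sequence. Binding is reported as a within-array Z-score averaged across arrays of one protein sequence and across linkers.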

[2] = molecular target: Man(a1-2)Man(a1-6)[Man(a1-3)]Man(a1-6)[Man(a1-2)Man(a1-2)Man(a1-3)]Man(b1-4)GlcNAc(b1-4)GlcNAc
How it was run: as §1

[3] = molecular target: Neu5Ac(a2-3)Gal(b1-3)GalNAc6S
How it was run: as §1

[4] = molecular target: Neu5Ac(a2-3)Gal(b1-3)GlcNAc(b1-3)GalNAc
How it was run: as §1

[5] = molecular target: Neu5Ac(a2-3)Gal(b1-4)GlcNAc(b1-2)Man(a1-3)[GlcNAc(b1-4)][Neu5Ac(a2-3)Gal(b1-4)GlcNAc(b1-2)Man(a1-6)]Man(b1-4)GlcNAc(b1-4)GlcNAc
How it was run: as §1

[6] = molecular target: Neu5Ac(a2-3)Gal(b1-4)GlcNAc(b1-2)[Neu5Ac(a2-3)Gal(b1-4)GlcNAc(b1-6)]Man(a1-6)[Neu5Ac(a2-3)Gal(b1-4)GlcNAc(b1-2)Man(a1-3)][GlcNAc(b1-4)]Man(b1-4)GlcNAc(b1-4)GlcNAc
How it was run: as §1

[7] = molecular target: Neu5Ac(a2-3)Gal(b1-4)GlcNAc(b1-3)Gal(b1-3)GlcNAc
How it was run: as §1

[8] = molecular target: Neu5Ac(a2-3)[GalNAc(b1-4)]Gal(b1-4)GlcNAc(b1-3)GalNAc
How it was run: as §1

[9] = molecular target: Neu5Ac(a2-6)Gal(b1-4)GlcNAc(b1-2)Man(a1-3)[GlcNAc(b1-2)Man(a1-6)]Man(b1-4)GlcNAc(b1-4)GlcNAc
How it was run: as §1

[10] = molecular target: Neu5Ac(a2-6)Gal(b1-4)GlcNAc(b1-2)Man(a1-3)[Neu5Ac(a2-6)Gal(b1-4)GlcNAc(b1-2)Man(a1-6)]Man(b1-4)GlcNAc(b1-4)[Fuc(a1-6)]GlcNAc
How it was run: as §1

[11] = molecular target: Neu5Ac(a2-6)GalNAc
How it was run: as §1

[12] = molecular target: Neu5Ac(a2-8)Neu5Ac(a2-3)Gal(b1-4)Glc
How it was run: as §1

[13] = molecular target: Neu5Gc(a2-3)Gal(b1-4)Glc
How it was run: as §1

[14] = molecular target: Fuc(a1-2)Gal(b1-3)GalNAc(b1-3)Gal(a1-4)Gal(b1-4)Glc
How it was run: as §1

[15] = molecular target: Fuc(a1-2)Gal(b1-4)GlcNAc
How it was run: as §1

[16] = molecular target: Fuc(a1-2)Gal(b1-4)GlcNAc(b1-3)Gal(b1-4)GlcNAc
How it was run: as §1

[17] = molecular target: Fuc(a1-2)[Gal(a1-3)]Gal(b1-4)Glc
How it was run: as §1

[18] = molecular target: Fuc(a1-2)[Gal(a1-4)]Gal(b1-4)GlcNAc
How it was run: as §1

[19] = molecular target: Fuc(a1-2)[GalNAc(a1-3)]Gal(b1-4)GlcNAc
How it was run: as §1

[20] = molecular target: Fuc(a1-3)[Gal(b1-4)]GlcNAc(b1-2)Man(a1-6)[Gal(b1-4)GlcNAc(b1-2)Man(a1-3)]Man(b1-4)GlcNAc(b1-4)GlcNAc
How it was run: as §1

[21] = molecular target: Fuc(a1-3)[Gal3S(b1-4)]GlcNAc6S
How it was run: as §1

[22] = molecular target: Gal(b1-3)Gal(b1-4)GlcNAc
How it was run: as §1

[23] = molecular target: Gal(b1-4)Glc6S
How it was run: as §1

[24] = molecular target: Gal(b1-4)GlcNAc(b1-2)Man(a1-3)[Gal(b1-4)GlcNAc(b1-2)Man(a1-6)]Man(b1-4)GlcNAc(b1-4)GlcNAc
How it was run: as §1

[25] = molecular target: Gal(b1-4)GlcNAc(b1-3)[Gal(b1-4)GlcNAc(b1-6)]Gal(b1-4)GlcNAc
How it was run: as §1

[26] = molecular target: Gal(b1-4)GlcNAc(b1-6)[Gal(b1-3)]GalNAc
How it was run: as §1

[27] = molecular target: Gal3S(b1-4)[Fuc(a1-3)]Glc
How it was run: as §1

[28] = molecular target: Gal3S6S(b1-4)GlcNAc6S
How it was run: as §1

[29] = molecular target: GlcNAc(b1-3)GalNAc
How it was run: as §1

[30] = molecular target: GlcNAc(b1-3)[GlcNAc(b1-4)][GlcNAc(b1-6)]GlcNAc
How it was run: as §1

[31] = molecular target: Man(a1-2)Man(a1-3)[Man(a1-2)Man(a1-6)]Man
How it was run: as §1

[32] = molecular target: Neu5Ac(a2-3)Gal(b1-4)GlcNAc(b1-3)Gal(b1-4)[Fuc(a1-3)]GlcNAc
How it was run: as §1

[33] = molecular target: Neu5Ac(a2-8)Neu5Ac(a2-8)Neu5Ac
How it was run: as §1

| Binder | glycan array binding signal (z-score) [1] | glycan array binding signal (z-score) [2] | glycan array binding signal (z-score) [3] | glycan array binding signal (z-score) [4] | glycan array binding signal (z-score) [5] | glycan array binding signal (z-score) [6] | glycan array binding signal (z-score) [7] | glycan array binding signal (z-score) [8] | glycan array binding signal (z-score) [9] | glycan array binding signal (z-score) [10] | glycan array binding signal (z-score) [11] | glycan array binding signal (z-score) [12] | glycan array binding signal (z-score) [13] | glycan array binding signal (z-score) [14] | glycan array binding signal (z-score) [15] | glycan array binding signal (z-score) [16] | glycan array binding signal (z-score) [17] | glycan array binding signal (z-score) [18] | glycan array binding signal (z-score) [19] | glycan array binding signal (z-score) [20] | glycan array binding signal (z-score) [21] | glycan array binding signal (z-score) [22] | glycan array binding signal (z-score) [23] | glycan array binding signal (z-score) [24] | glycan array binding signal (z-score) [25] | glycan array binding signal (z-score) [26] | glycan array binding signal (z-score) [27] | glycan array binding signal (z-score) [28] | glycan array binding signal (z-score) [29] | glycan array binding signal (z-score) [30] | glycan array binding signal (z-score) [31] | glycan array binding signal (z-score) [32] | glycan array binding signal (z-score) [33] |
| --- | --- | --- | --- | --- | --- | --- | --- | --- | --- | --- | --- | --- | --- | --- | --- | --- | --- | --- | --- | --- | --- | --- | --- | --- | --- | --- | --- | --- | --- | --- | --- | --- | --- |
| Mnn9-2N3 (Aspergillus fumigatus) (protein) MAVARRMRRTNPITLLLAAILAIGFFIFVLSPSTTSASPVKAGSASSSSTSQQRREDNAAENPLSPPTKPFFKSQPVRHDGQQAPPPVVQYNLNQLSSTSTSAANGERILILTPMARFVPEYWDNVVKLTYPHELISIGFIIPKNKEGNAALAALEAAIAKTQSGPIDKRFASISILRQDFEPPLQSQDEKERHKISNQKARRESMSRARNSLLFTTLGPATAWVLWLDADIVETPPTLIQDLTAHDHPVLVPNCYQRYYNSEKKKMDVRPYDYNSWIDSSTAQSMAAEMGPDEILLEGYAEMPTYRTLMAHLADTANPNPKKVIELDGVGGTALMVKAEVHRDGAMFPAFPFYHLVETEGFAKMAKRLGYSVYGLPDYFVSRNFFFFFFFFFFG | -2.43 | -0.789 | 2.97 | -0.456 | -1.34 | -0.217 | 0.123 | -2.19 | -1.47 | 0.808 | 2.59 | 2.12 | -0.055 |  |  |  |  |  |  |  |  |  |  |  |  |  |  |  |  |  |  |  |  |
| MCI4 (Toxoplasma gondii), Q9XZH7 (protein) MRASLPVHLVVCTQLSAVWFGVAKAHGGHRLEPHVPGFLQGFTDITPAGDDVSANVTSSEPAKLDLSCVHSDNKGSRAPTIGEPVPDVSLEQCAAQCKAVDGCTHFTYNDDSKMCHVKEGKPDLYDLTGGKTASRSCDRSCFEQHVSYEGAPDVMTAMVTSQSADCQAACAADPSCEIFTYNEHDQKCTFKGRGFSAFKERGVLGVTSGPKQFCDEGGKLTQEEMEDQISGCIQLSDVGSMTADLEEPMEADSVGACMERCRCDGRCTHFTFNDNTRMCYLKGDKMQLYSSPGDRTGPKSCDSSCFSNGVSYVDDPATDVETVFEISHPIYCQVICAANPLCTVFQWYASEAKCVVKRKGFYKHRKTGVTGVTVGPREFCDFGGSIRDREEADAVGSDDGLNAEATMANSPDFHDEVECVHTGNIGSKAQTIGEVKRASSLSECRARCQAEKECSHYTYNVKSGLCYPKRGKPQFYKYLGDMTGSRTCDTSCLRRGVDYSQGPEVGKPWYSTLPTDCQVACDAEDACLVFTWDSATSRCYLIGSGFSAHRRNDVDGVVSGPYTFCDNGENLQVLEAKDTE |  |  |  |  |  |  |  |  |  |  |  |  |  | -0.22 | -0.204 | -0.214 | -0.206 | -0.203 | -0.21 | -0.201 | -0.225 | 5.93 | 5.04 | 4.68 | 7.5 | 5.16 | -0.213 | -0.228 | -0.203 | -0.202 | -0.213 | -0.217 | -0.217 |

Reference: the supplement of paper PMC8728848
